# Measurements taken from ChEMBL document CHEMBL1961873, “Compounds: GSK PKIS; Assays: Nanosyn kinase panel” (2012).
# Molecular target: Tyrosine-protein kinase Fes/Fps (Homo sapiens) (UniProt P07332)
# Settings: at 1 µM
# 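Note: mean inhibition of FES from the GSK PKIS kinase inhibitor screening set, assayed by Nanosyn.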
# Chain of Tyrosine-protein kinase Fes/Fps (Homo sapiens) (P07332 whole entry): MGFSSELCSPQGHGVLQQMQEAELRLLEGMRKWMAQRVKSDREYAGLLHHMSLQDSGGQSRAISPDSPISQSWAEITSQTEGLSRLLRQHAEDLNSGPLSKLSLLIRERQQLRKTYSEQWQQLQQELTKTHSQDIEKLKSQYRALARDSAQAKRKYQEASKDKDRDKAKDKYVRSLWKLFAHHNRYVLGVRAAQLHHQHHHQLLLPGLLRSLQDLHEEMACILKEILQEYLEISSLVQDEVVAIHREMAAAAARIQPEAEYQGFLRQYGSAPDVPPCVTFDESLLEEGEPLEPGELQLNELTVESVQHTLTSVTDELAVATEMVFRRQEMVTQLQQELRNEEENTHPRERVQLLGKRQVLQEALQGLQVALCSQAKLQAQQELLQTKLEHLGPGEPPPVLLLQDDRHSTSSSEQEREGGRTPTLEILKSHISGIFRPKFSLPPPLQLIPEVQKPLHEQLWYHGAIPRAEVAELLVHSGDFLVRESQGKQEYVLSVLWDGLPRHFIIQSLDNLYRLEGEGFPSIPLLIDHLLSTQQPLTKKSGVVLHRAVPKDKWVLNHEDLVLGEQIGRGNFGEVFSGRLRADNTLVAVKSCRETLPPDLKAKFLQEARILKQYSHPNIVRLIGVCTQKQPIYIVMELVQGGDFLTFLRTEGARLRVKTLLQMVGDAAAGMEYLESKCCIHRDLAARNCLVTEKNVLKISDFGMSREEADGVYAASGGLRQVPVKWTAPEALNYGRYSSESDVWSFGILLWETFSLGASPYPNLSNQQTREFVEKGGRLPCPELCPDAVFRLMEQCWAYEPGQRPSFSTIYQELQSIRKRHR
row,Compound,inhibition
1,COc1cccc(-n2ncc3c(N/N=C/c4ccc(C(=O)NCCN(C)C)cc4)ncnc32)c1,3.63%
2,O=C(O[C@H]1CN[C@H](C#Cc2cc3ncnc(Nc4ccc5c(cnn5Cc5ccccc5)c4)c3s2)C1)N1CCOCC1,-1.2%
3,COc1cc(N2CCN(C(C)C)CC2)ccc1Nc1nc(Nc2cccc(F)c2C(=O)O)c2cc[nH]c2n1,63.7%
4,COC(=O)Nc1nc2ccc(Oc3ccc(NC(=O)Nc4cc(C(F)(F)F)ccc4F)cc3)cc2s1,0.99%
5,CCS(=O)(=O)c1ccc(OC)c(Nc2ncc(-c3cccc(C(C)=O)c3)o2)c1,2.72%
6,CN(C)CCNC(=O)Nc1ccc(N(C)c2ccnc(Nc3ccc(CS(C)(=O)=O)cc3)n2)cc1,6.7%
7,CC1(C)CC(n2cnc(-c3ccc(F)cc3)c2-c2ccnc(N)n2)CC(C)(C)N1,-0.76%
8,CCS(=O)(=O)c1ccc(OC)c(Nc2ncc(-c3cccc(F)c3)o2)c1,4.79%
9,Fc1cccc(COc2ccc(Nc3ncncc3C#Cc3ccccc3)cc2Cl)c1,3.61%
10,COc1ccccc1-c1cc(/C=C2\C(=O)Nc3ncc(Br)cc32)cc(Br)c1O,4.41%
11,OCCCNc1nccc(-c2c(-c3ccc(F)cc3)nn3cc(C(F)(F)F)ccc23)n1,2.62%
12,NS(=O)(=O)c1ccc(N/N=C2\C(=O)Nc3cccc(CCc4ccncc4)c32)cc1,-0.42%
13,O=C1Nc2ccccc2/C1=C1\CCc2cc(O)ccc21,6.81%
14,COc1cccc(Nc2nccc(-c3cnn4ncccc34)n2)c1,50.3%
15,CS(=O)(=O)Nc1ccc(-c2cc(-c3ccccc3)cc(C(N)=O)c2N)cc1,1.64%
